Reference: PubChem BioAssay (EPA / NIEHS)
Activity calls are given as the source filed them. Rule for the calls: active = hit-call score of the fitted dose curve at least 0.9, where 1 is the maximum; inactive = score below 0.9. Peptide text beside a SMILES is read from it.

assay: ATG_AP_1_CIS: Attagene CIS-FACTORIAL HepG2 Assay for human Activator Protein 1 (AP-1) (AID 2282931); details: HepG2 Attagene cis-factorial AP-1 reporter mRNA; actives raise or lower the signal
Procedure, shortened: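 Readout is reporter transcript level from endogenous transcription factor activity, quantified by RT-PCR with fluorescent primer extension and capillary electrophoresis. Transiently transfected HepG2 cells, 24 h exposure. Curves fitted both directions versus DMSO.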

Structure (SMILES)	outcome	AC50
O=S(=O)(O)c1ccc(N=Nc2c(O)ccc3ccccc23)cc1	inactive	–
CC1(C)[C@@H]2CC[C@@]1(C)C(=O)C2	inactive	–
Cc1ccc(C)c(OCCCC(C)(C)C(=O)O)c1	inactive	–
COc1ccc(C(=O)/C(Br)=C\C(=O)O)cc1	–	26.4 µM (active)
C/C=C/C=C/CCCCCCCO	–	127 µM (active)
CCCCCCCCCCCC(C)=O	–	72.7 µM (active)
CC(=O)OCC=C(C)C	inactive	–
CCCC=C(C=O)CC	inactive	–
CCc1cccc(C)c1N	inactive	–
CCCCCCCCCCCCC	inactive	–
COCC(=O)O	inactive	–
CCC1COC(=O)O1 (stereo unspecified)	inactive	–
CCCC1CCCC(=O)O1 (stereo unspecified)	inactive	–
C[Si](C)(C)N[Si](C)(C)C	inactive	–
CCCC(CC)c1ccccc1 (stereo unspecified)	–	167 µM (active)
CC(=O)OC1CCCCC1	inactive	–
CCCCCC(=O)OCC	inactive	–
CC1CC(=O)CC(C)(C)C1 (stereo unspecified)	inactive	–
CC(C)(C)NC(=O)[C@H]1CC[C@H]2[C@@H]3CC[C@H]4NC(=O)C=C[C@]4(C)[C@H]3CC[C@]12C	inactive	–

Structure (SMILES)	outcome	AC50
CCC1(C)C(=O)N(Cl)C(=O)N1Cl (stereo unspecified)	–	67.4 µM (active)
CC/C=C\CCOC(=O)c1ccccc1O	inactive	–
CN1CCN(C)CC1	inactive	–
CC(C)OC(=O)c1ccccc1	inactive	–
COC(=O)[C@H](Cc1ccccc1)NC(=O)[C@@H](N)CC(=O)O (H-Asp-Phe-OMe)	inactive	–
C=CCCCCCCCCC=O	inactive	–
c1ccc(-c2nc3ccccc3[nH]2)cc1	inactive	–
CC(=O)/C=C/C1C(C)=CCCC1(C)C (stereo unspecified)	inactive	–
C=C(C)C1CC=C(C)CC1 (stereo unspecified)	inactive	–
CCCCCCCCC(CO)CCCCCC (stereo unspecified)	inactive	–
O=C(O)c1ccc2c(c1)C(=O)OC2=O	inactive	–
CC(C)(c1ccccc1)c1ccc(Nc2ccc(C(C)(C)c3ccccc3)cc2)cc1	inactive	–
CCCC(C)C(=O)OCC (stereo unspecified)	inactive	–
NC(=O)Nc1ccccc1	inactive	–
CC1=CCC(C(C)C)C=C1 (stereo unspecified)	inactive	–
CCN(CC)c1cccc(C)c1	inactive	–
CC(=O)OC/C=C(/C)CCC=C(C)C	inactive	–
O=C(O)c1cc(O)c2ccccc2c1O	inactive	–

assay: ATG_AP_2_CIS: Attagene CIS-FACTORIAL HepG2 Assay for human Activator Protein 2 (AP-2) (AID 2282932); details: HepG2 AP-2 cis-reporter, Attagene transcription factor profiling; actives raise or lower the signal
Procedure, shortened: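 HepG2, transient MRTU transfection, cis-regulated reporters; 24 h compound exposure; RNA isolated, RT-PCR, 6-FAM labelling, HpaI digest, CE fluorescence. DMSO = negative control/baseline, bidirectional fit.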

Structure (SMILES)	outcome	AC50
O=S(=O)(O)c1ccc(N=Nc2c(O)ccc3ccccc23)cc1	inactive	–
CC1(C)[C@@H]2CC[C@@]1(C)C(=O)C2	inactive	–
Cc1ccc(C)c(OCCCC(C)(C)C(=O)O)c1	inactive	–
CCCCCCCCCCCC(C)=O	–	153 µM (active)
CC(=O)OCC=C(C)C	inactive	–
CCCC=C(C=O)CC	inactive	–
CCc1cccc(C)c1N	inactive	–
COCC(=O)O	inactive	–
CCC1COC(=O)O1 (stereo unspecified)	inactive	–
CCCC1CCCC(=O)O1 (stereo unspecified)	inactive	–
C[Si](C)(C)N[Si](C)(C)C	inactive	–
CCCC(CC)c1ccccc1 (stereo unspecified)	inactive	–
CC(=O)OC1CCCCC1	inactive	–
CCCCCC(=O)OCC	inactive	–
CC1CC(=O)CC(C)(C)C1 (stereo unspecified)	inactive	–
CC(C)(C)NC(=O)[C@H]1CC[C@H]2[C@@H]3CC[C@H]4NC(=O)C=C[C@]4(C)[C@H]3CC[C@]12C	inactive	–
CC/C=C\CCOC(=O)c1ccccc1O	inactive	–
COC(=O)[C@H](Cc1ccccc1)NC(=O)[C@@H](N)CC(=O)O (H-Asp-Phe-OMe)	inactive	–
c1ccc(-c2nc3ccccc3[nH]2)cc1	inactive	–
CC(=O)/C=C/C1C(C)=CCCC1(C)C (stereo unspecified)	inactive	–
C=C(C)C1CC=C(C)CC1 (stereo unspecified)	inactive	–
CCCCCCCCC(CO)CCCCCC (stereo unspecified)	inactive	–
CC(C)(c1ccccc1)c1ccc(Nc2ccc(C(C)(C)c3ccccc3)cc2)cc1	inactive	–
CCCC(C)C(=O)OCC (stereo unspecified)	inactive	–
NC(=O)Nc1ccccc1	inactive	–
CC1=CCC(C(C)C)C=C1 (stereo unspecified)	inactive	–
CCN(CC)c1cccc(C)c1	inactive	–
CC(=O)OC/C=C(/C)CCC=C(C)C	inactive	–
O=C(O)c1cc(O)c2ccccc2c1O	inactive	–
